HT1080NT lethal: qHTS for induction of synthetic lethality in tumor cells producing 2HG: qHTS for the HT-1080-NT fibrosarcoma cell line. HT-1080-NT fibrosarcoma viability, CellTiter-Glo ATP luminescence, 48 h. Potency, µM (top dose mostly 46.1 µM), for inactives: at the highest dose activity, negative = less viability, most hits filed as cytotoxic. actives 1.6% (n = 360,000);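 note: NT is the 2HG producing partner of a matched IDH1 knockdown line; potency is the fitted concentration of half-maximal effect; 0% = DMSO-treated cells and -100% = media-only wells without cells; nearly all actives have a fitted effect of over 55% in size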
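Viability of the 2HG-overproducing fibrosarcoma line after 48 hours of compound exposure at 37 degrees C was determined by luminescence with CellTiter-Glo, and concentration-effect curves were then fitted and categorized.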
TDP1 cell noCPT: qHTS for Inhibitors of human tyrosyl-DNA phosphodiesterase 1 (TDP1): qHTS in cells in absence of CPT. DT40 Tdp1-/- hTDP1 cells, no CPT, ATP luminescence, 48 h. Potency, µM (highest dose often 46.2 µM), inactives show top-dose activity change, negative = growth inhibition, most hits filed as inhibitors. actives 15% (n = 420,000). AID 686978, 2013; note: potency is the fitted concentration of half-maximal effect; nearly all actives have a fitted effect of over 55% in size
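No-CPT arm: Tdp1-/-;hTDP1 DT40 cells (400/well) plus compounds, incubated ≥48 hr at 37 °C. Readout CellTiter-Glo luminescence.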
DT40 TDP1 CPT: qHTS for Inhibitors of human tyrosyl-DNA phosphodiesterase 1 (TDP1): qHTS in cells in presence of CPT; chicken DT40 Tdp1-/-;hTDP1 cells + 20 nM CPT, ATP luminescence, 48 h; Potency, µM (top dose mostly 46.2 µM), for the others: at the highest dose activity change, negative = growth inhibition, usual class: inhibitors; actives 12% (n = 420,000); AID 686979, 2013; note: potency is the fitted concentration of half-maximal effect; nearly all actives have a fitted effect of over 55% in size
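Chicken DT40 Tdp1-/- cells complemented with human TDP1, 400 cells/well, exposed to compounds plus 20 nM camptothecin for at least 48 h at 37 C; viability read as ATP content by CellTiter-Glo luminescence.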
HT1080 IDH1KD tx: qHTS for induction of synthetic lethality in tumor cells producing 2HG: qHTS for the HT-1080-IDH1KD cell line; HT-1080 IDH1 knockdown viability, ATP luminescence, 48 h; Potency, µM (series often up to 46.1 µM), for the others: top-dose activity, negative = toxicity, most hits filed as cytotoxic; actives 2% (n = 360,000); AID 686971, 2013;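 note: potency is the fitted concentration of half-maximal effect; 0% = DMSO wells and -100% = cell-free medium wells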
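Viability of IDH1-knockdown HT-1080 fibrosarcoma cells was assessed by CellTiter-Glo after 48 h at 37 °C with titrated compound; concentration-effect curves were classified by fit quality and response size.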
IL-1B inflam inh: qHTS for Inhibitors of Inflammasome Signaling: IL-1-beta AlphaLISA Primary Screen; THP-1 LPS/ATP IL-1B secretion, AlphaLISA, 16 h; active compounds read low; activity change, % at 57.5 µM; actives 4.7% (n = 360,000); AID 743279, 2014; in the data active = activity change below about -50%; inconclusive = mostly about -30% to -49%
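THP-1 cells pretreated 1 hr with compounds (up to 57.5 uM final), then stimulated with LPS (250 ng/mL final) plus ATP (1.25 mM final); secreted IL-1B measured by AlphaLISA after 16 hr, decreased signal indicating inhibition.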
Starred values were filed as active, the others as inactive; ? = inconclusive; · = not tested or not shown; [ ] = dose if it differs, or a comment. The list is not random: actives were taken first. Their share in the collection is about 19%. Unless noted, calls come from the whole dose curve; as a rule, active = well fitted curve in the direction sought with a large enough effect; inconclusive = small, poorly fitted or top-dose-only effect, or another doubt; inactive = no such curve, though single readings can be large; an effect the other way counts as inactive or inconclusive. Unless noted, % is set by controls: 0 for no effect and ±100 for the full control effect.

SMILES	HT1080NT lethal	TDP1 cell noCPT	DT40 TDP1 CPT	HT1080 IDH1KD tx	IL-1B inflam inh
COc1ccc(Nc2c(-c3cccc(OC)c3)nc3nc(C)cc(C)n23)cc1	15.6%	20.6µM*	?	7.8%	15.9
Cc1cccc(C(O)c2ncc(-c3ccccc3F)[nH]2)c1C (configuration not stated)	6.3%	?	-20.5%	-6.8%	28.4
Cc1c(C(=O)Nc2ccc(C(C)C)cc2)sc2nc3n(c(=O)c12)CCC3	·	20.6µM*	16.4µM*	·	·
CCOC(=O)c1cc(-c2ccco2)nc2c1c(C)nn2-c1cccc(Cl)c1	1.2%	?	-28.3%	19.1%	9.3
CCN(CC)S(=O)(=O)c1ccc(NC(=O)CSc2nnc3c(n2)[nH]c2ccccc23)cc1	12.6µM*	6.31µM*	7.08µM*	22.4µM*	·
CCCN(C(=O)c1ccc2c(=O)n3c(nc2c1)CCCCC3)c1cccc(Cl)c1	·	16.4µM*	?	·	·
COc1ccc(NC(=O)CN(C)C2CCCCC2)cc1Cl	-5.4%	-23.9%	-6.1%	-14.2%	-5.2
Cc1ccc(CNc2ncnc3onc(C)c23)cc1	·	14.6µM*	16.4µM*	·	·
CCOc1ccccc1N1CCN(C(=O)c2cc(C)oc2C)CC1	-3.1%[9.24 µM]	23.1µM*	18.4µM*	?	-9.1
CC(C)(C)NC(=O)C1(C)CCC(=O)N1CCCn1ccnc1 (configuration not stated)	20.7%	?	-18.9%	22.3%	-4.8
COc1ccc(N2CC(NC(=O)Cc3cccs3)CC2=O)cc1 (configuration not stated)	·	-4.2%	-5.5%	·	·
Nc1nccc2c1ncn2C1OC(CO)C(O)C1O (configuration not stated)	-5.5%	5.8µM*	7.31µM*	-15.6%	?
CC(/C=N/NC(=O)c1cccs1)=C\c1ccccc1	-8.4%	8.2µM*	-5.8%	-12.0%	0.0
ClCCn1cnc2c(SCc3ccccc3)ncnc21	1.2%	1.84µM*	?	?	-55.5*
COc1ccc(-c2csc(NC(=O)CSC(C)C(=O)Nc3cc(C)on3)n2)cc1OC (configuration not stated)	1.6%	10.3µM*	18.4µM*	5.0%	16.2
Cc1ccc(-c2nnn(CC(=O)N(Cc3ccco3)C(C(=O)NC(C)(C)C)c3ccc(C)o3)n2)o1 (configuration not stated)	0.0%	20.6µM*	16.4µM*	-9.1%	-23.0
O=C(NCCC1=CCCCC1)C1CCN(S(=O)(=O)c2cccc3nsnc23)CC1	11.3%	-11.4%	?	-1.1%	-6.1
COc1ccc(-c2cc(C(=O)N/N=C/c3cc(OC)c(OC)cc3OC)c3ccccc3n2)cc1	-1.8%	9.2µM*	10.3µM*	-21.0%	-7.5
CCOC(=O)c1nn(-c2ccc(F)cc2)c(=O)cc1OCC(=O)Nc1ccc(OCC)cc1	18.6%	-23.8%	-7.8%	13.0%	-8.4
COc1cc(NC(=O)c2ccccc2)c(OC)cc1Cl	-18.6%	?	-27.8%	-14.1%	8.8
COc1cc(=O)n2c(c1C(=O)N(C)Cc1nonc1C)CCN(Cc1cccc3ccccc13)CC2	·	?	24.6%[9.04 µM]	·	·
O=C(O)c1ccc(N2Cc3ccccc3C2)cc1O	-24.9%	-14.9%	5.9%	8.5%	7.4
C=CCOC(=O)C1=C[C@@H](c2cn(C(C)=O)c3ccccc23)C[C@@H](OCc2ccc(CO)cc2)O1	-4.2%	?	?	-14.1%	12.8
CC(=O)Nc1ccc(NC(=O)Cc2ccc(S(=O)(=O)N3CCCCC3)cc2)cc1	-9.5%	-17.3%	-17.7%	-0.6%	1.3
Cc1ccc(C2N(C)C(=O)c3ccccc3N2C)cc1 (configuration not stated)	?	20.6µM*	-11.7%	?	-2.6
SMILES	HT1080NT lethal	TDP1 cell noCPT	DT40 TDP1 CPT	HT1080 IDH1KD tx	IL-1B inflam inh
COc1ccc(CNc2cccnc2)c(OC)c1OC	1.8%	-4.7%	-22.8%	-0.7%	15.2
COc1ccccc1NC(=O)Cc1nn(C)c(=O)c2ccccc12	3.6%	8.2µM*	16.4µM*	-6.0%	3.3
COCCN(C(=O)COC(=O)/C=C/c1ccc(Cl)c(Cl)c1)c1c(N)n(Cc2ccccc2)c(=O)[nH]c1=O	0.0%	18.4µM*	16.4µM*	-2.4%	-6.9
CCc1ccc(NC(=O)CSc2nc(C)cs2)cc1	-5.3%	?	-22.5%	-5.9%	-5.8
CCCOc1ccc(C(=O)C(CN2CCCC2)c2ccccc2)cc1 (configuration not stated)	8.2µM*	5.17µM*	3.66µM*	6.51µM*	-102.6*
CS(=O)(=O)c1ccc(C(=O)OCC(=O)Nc2cc(C(F)(F)F)ccc2Cl)cc1[N+](=O)[O-]	·	?	11.2µM*	·	·
Cc1ccc(C(=O)OCC(=O)NC(=O)c2ccccc2)o1	18.0%	-0.6%	?	11.0%	6.7
Cc1cc(C)cc(NC(=O)N2CCNC(=O)C2CC(=O)Nc2cc(Cl)ccc2Cl)c1 (configuration not stated)	-2.4%	?	?	5.5%	-57.1*
Cc1ccc(CS(=O)Cc2ccc(C(=O)NC3CCC(C)CC3)o2)cc1 (configuration not stated)	-9.3%	-17.0%	-29.7%	-7.9%	-27.4
CNc1nc2c(c(=O)n(C)c(=O)n2C)n1Cc1ccccc1	-1.8%	13µM*	?	-14.9%	1.9
O=P(OCC1CCCO1)(OCC1CCCO1)OCC1CCCO1 (configuration not stated)	-4.2%	-15.0%	0.8%	-3.4%	-3.4
O=C1c2ccccc2-c2onc3ccc(Oc4ccccc4)c1c23	-13.2%	2.59µM*	3.26µM*	4.11µM*	-25.0
CCCCC(O)(c1ccc(OC)cc1)C(CN1CCOCC1)c1ccccc1 (configuration not stated)	?	23.1µM*	18.4µM*	?	?
Cc1ccc(CN2C(=O)N(c3ccccc3)C(=O)C2CC(=O)Nc2ccccc2)cc1 (configuration not stated)	·	?	-21.9%	·	·
CC1CCCCC1NC(=O)CCNS(=O)(=O)c1ccc(Cl)cc1 (configuration not stated)	-7.6%	-9.4%	?	5.6%	5.1
N#Cc1cccc(NC(=O)CN2NS(=O)(=O)c3ccccc3C2=O)c1	0.2%	-16.3%	-4.9%	1.8%	2.9
